# Test results from PubChem BioAssay AID1847 (The Scripps Research Institute Molecular Screening Center, 2009).
# “And” between values parts separate entries of the source, which are not always exact repeats. Equal values may be shown once. Out of some 2,300 compounds screened, about 1,100 (48%) were called active. So high a share suggests a set chosen from earlier hits. These entries were drawn from the full list. A number with no mark means an inactive call.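 Rule for the calls: active = inhibition above the mean inhibition of all tested sample wells plus 3 SD (cut at about 10% in these data); inactive = the rest.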
# Target: Luciferin 4-monooxygenase (Photinus pyralis) (UniProt P08659)
# Sequence (P08659 whole entry, looked up): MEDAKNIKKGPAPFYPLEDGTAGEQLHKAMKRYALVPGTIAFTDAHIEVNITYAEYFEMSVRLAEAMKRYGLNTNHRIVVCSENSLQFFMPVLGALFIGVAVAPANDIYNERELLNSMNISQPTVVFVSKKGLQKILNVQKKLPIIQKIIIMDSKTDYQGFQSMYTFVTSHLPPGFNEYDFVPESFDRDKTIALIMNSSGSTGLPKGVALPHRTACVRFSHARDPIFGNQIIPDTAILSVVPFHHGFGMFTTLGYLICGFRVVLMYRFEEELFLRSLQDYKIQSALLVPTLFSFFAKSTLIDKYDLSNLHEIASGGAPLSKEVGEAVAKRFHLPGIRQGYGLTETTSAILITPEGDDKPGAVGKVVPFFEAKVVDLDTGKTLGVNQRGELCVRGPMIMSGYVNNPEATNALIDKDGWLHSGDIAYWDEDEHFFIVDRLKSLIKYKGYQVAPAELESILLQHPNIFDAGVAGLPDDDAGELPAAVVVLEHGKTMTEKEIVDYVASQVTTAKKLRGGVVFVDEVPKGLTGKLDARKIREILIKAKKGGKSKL
# Test: native FLuc enzyme inhibition – biochemical, luminescence, triplicate, artefact control for HSP90 inhibitor project, confirmation (AID 1847);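 note: 0% = DMSO with luciferase and 100% = wells lacking luciferase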
# Conditions: purified native firefly luciferase, at 5.9 µM, stronger effect = higher value
row,SMILES,inhibition
1,N#C/C=C\Oc1ccc(Cl)cc1N,-7.1%
2,CCCCNC(=O)Nc1c(C)cc(SC#N)cc1C,-1.43%
3,O=C(Cn1c[n+](CC(=O)c2ccc([N+](=O)[O-])cc2)cn1)c1ccc([N+](=O)[O-])cc1,-6.5% and -8.93%
4,CCc1ccc2oc(-c3ccc(N)cc3)nc2c1,51% (active)
5,COc1ccc(CNC(=O)/C(C#N)=C/c2cccc(OC)c2OC)cc1,-0.6%
6,Cc1cc(C(=O)COC(=O)C2CC2)c(C)n1-c1ccc(F)cc1,88.4% (active)
7,C=CCN1CCN(C(=O)CCCc2ccccc2)CC1,37.2% (active)
8,COc1ccc(C(=O)Nc2ccccc2C(=O)N/N=C/c2ccc(O)c(OC)c2)cc1,93.5% (active)
9,Cc1nc2ccc(C(=O)O)cc2[nH]1,4.87%
10,Cc1cccc(CCNC(=O)Cn2ncc3c([nH]c4ccc(C)cc43)c2=O)c1,-0.53%
11,CC(C)(C)OC(=O)c1c(N)n(CCCN2CCCC2=O)c2nc3ccccc3nc12,-7.33%
12,CCc1ccc(Nc2ncc3c(n2)CC(c2ccco2)CC3=O)cc1 (stereo not given),-15%
13,O=C(Cc1ccccc1)N1CCN(S(=O)(=O)c2ccc([N+](=O)[O-])cc2)CC1,-3.47%
14,COc1ccc(/C=N/Nc2ccccc2C(=O)O)cc1,23.4% (active)
15,CCOC(=O)C1=C(c2ccc(OC)cc2)C(=O)c2ccccc2C1=O,-5.23%
16,CC(OC(=O)c1ccc2noc(-c3ccccc3)c2c1)C(N)=O (stereo not given),-3.9%
17,CSCCC(C(=O)NC1=NCCS1)N1C(=O)c2ccccc2C1=O (stereo not given),-8.47%
18,CCCS(=O)(=O)N1CCCC(C(=O)NCCN2CCCCC2C)C1 (stereo not given),-4.93%
19,Cc1ccc(C(=O)COC(=O)c2cccc(N3C(=O)c4c(C)nc5ccccc5c4C3=O)c2)cc1C,-20.1%
20,Clc1ccc2nc(CSc3ccccc3)cn2c1,53% (active)
21,COc1cc(C(=O)NN(CCC#N)C2=NS(=O)(=O)c3ccccc32)cc(OC)c1OC,-6.77%
22,O=C(Nc1cccnc1)c1noc2c1CCCCC2,38.6% (active)
23,CC(C)c1nc2ccc(C(=O)O)cc2[nH]1,31.5% (active)
24,Cc1ccc(Nc2nc(-c3ccc(O)cc3O)cs2)nc1,-25.8%
25,Cc1csc(SCC(=O)Nc2sccc2C#N)n1,8.6%

row,SMILES,inhibition
1,Oc1c(C=Nc2cccc3nsnc23)ccc2ccccc12,-18.8%
2,O=C(CN1C(=O)c2ccccc2S1(=O)=O)N1CCc2ccccc21,-9.57%
3,CCOC(=O)c1nc(C)n(-c2ccc(Cl)cc2Cl)n1,-5.2%
4,O=C(CSC(=S)N1CCOCC1)c1ccccc1,34.5% (active)
5,CCN(CCCNC(=O)c1ccc2c(c1)NC(=O)CN2C)c1cccc(C)c1,-5.03%
6,Cc1ccc2nc(-c3ccc(Br)cc3)cn2c1,81.5% (active)
7,COc1ccc(-c2nc(-c3ccccc3)no2)c(OC)c1,81.7% (active)
8,CCOc1ccc(-c2nnc(-c3ccco3)o2)cc1,56.9% (active)
9,COCc1cc(=O)[nH]c2cc(NC(=O)C(F)(F)F)c(C)cc12,-7%
10,COc1ccc(C(=O)Nc2ccccc2C(=O)N/N=C/c2ccccc2OC)cc1,43.8% (active)
11,CCCCOCCCNC(=O)c1ccccc1OCC,-6.47%
12,O=C(Nc1nc2ccccc2s1)c1ccc2c(c1)OCO2,56% (active)
13,Cn1c(-c2ccco2)nc2cc3ccccc3cc21,51.4% (active)
14,COc1ccc(/C=C/c2noc(-c3ccccc3OC(C)=O)n2)cc1,-12.5%
15,CCOc1ccc(C2NC(=S)NC3=C2CCc2ccccc23)cc1 (stereo not given),27.2% (active)
16,C/C(=N\NC(=S)NC1CCCCC1)c1ccc(C)o1,-11.1%
17,CC(C)Nc1ccc(-n2nc3ccccc3[n+]2[O-])cc1,44% (active)
18,c1c2c(cc3sc(N4CCCCC4)nc13)OCCO2,80% (active)
19,Cc1ccc(C(=O)O/N=C(\N)c2ccccn2)cc1Cl,79.1% (active)
20,CN(CCO)c1ccc(/C=N/Nc2nncc3ccccc23)cc1,84.2% (active)
21,O=C1CCC([N+](=O)[O-])C(c2ccccc2Br)N1 (stereo not given),-7.7%
22,COc1cc(SC)ccc1C(=O)Nc1nc(C)cs1,90.1% (active)
23,CN(C)c1ccc(-n2cccc2/C=N/n2cnnc2)cc1,-11.7%
24,Cc1cnc(NC(=O)c2ccccn2)s1,15.6% (active)
25,CCCCC(=O)Nc1nc(C)c(-c2csc(Nc3ccc(Cl)cc3)n2)s1,-9.5%

row,SMILES,inhibition
1,Cc1ccc(Nc2nc(-c3sc(NC(=O)c4ccccc4)nc3C)cs2)cc1,-23.6%
2,Cc1cccc(NC(=O)/C=C/c2ccc3c(c2)OCO3)n1,30.9% (active)
3,O=[N+]([O-])/C=C/c1ccc2c(ccn2Cc2ccccc2)c1,5.87%
4,CCCCCc1ccc(-c2ccc(C(=O)O)cc2)nc1,57.8% (active)
5,CCS(=O)(=O)c1cc([N+](=O)[O-])c(Sc2ccccc2N)s1,46% (active)
6,COC(=O)c1sc(NC(=O)c2ccc(OC)cc2OC)nc1C,56.6% (active)
7,COc1cc(NS(=O)(=O)c2ccc3ccccc3c2)c2ncccc2c1,-7.83%
8,CCN(CC)CCn1c(N)c(S(=O)(=O)c2ccccc2)c2nc3ccccc3nc21,-7.93%
9,CCOc1ccc(OCc2ccc(C(=O)N(C)c3ccccc3)o2)cc1,-13.3%
10,Clc1ccc(-c2cc(-c3ccccn3)on2)c(Cl)c1,81.9% (active)
11,Cc1sc2nc(CSCC(=O)Nc3c(Cl)cccc3Cl)[nH]c(=O)c2c1C,-10.5%
12,COc1cccc(/C=C/c2ccc3ccccc3n2)c1OC(C)=O,-12.7%
13,CCOc1c(Br)cc(/C=C2\C(=O)N(CCC#N)N=C2C)cc1OC,29.9% (active)
14,CN(c1ccc2nc3ccccc3c(=O)n2n1)C1CCCCC1,87.3% (active)
15,Cc1ccc(-c2cn3cc(C)ccc3n2)cc1,87.3% (active)
16,O=C(Nc1ccc2c(c1)OCCO2)C1CCCN(c2ncccn2)C1 (stereo not given),20.5% (active)
17,Nc1ccc(-c2nnc(-c3ccccc3)o2)cc1,-10.8%
18,COc1ccc(-n2nnnc2-c2nc3ccccc3s2)cc1,52.3% (active)
19,CCOc1ccc(N/C=C/C(=O)c2ccccc2)cc1,62.8% (active)
20,COc1cccc2c(C)c(C(=O)O)[nH]c12,30.6% (active)
21,c1ccc(-c2ccc3c(c2)NC(C2Nc4cc(-c5ccccc5)ccc4O2)O3)cc1 (stereo not given),-6.37%
22,COC(=O)c1sc(NC(=O)c2csc3c2CCCC3)nc1C,-24.8%
23,O=C(OC1CCOC1=O)c1ccc(-c2nc3ccccc3s2)s1 (stereo not given),65.2% (active)
24,Clc1cccc(N=C2NN=C(c3ccc4c(c3)OCCO4)CS2)c1,36.7% (active)
25,Cc1nc2cc(NC(=O)Nc3cccc(F)c3)ccc2n1C,21.4% (active)

row,SMILES,inhibition
1,COc1cc(CNC2CCCCC2)c(Br)cc1OC1CCCC1,1%
2,Cc1nn(CC(=O)Nc2ccc(F)cc2)c(=O)c2ccccc12,-7.73%
3,COc1ccc(Cl)cc1NC(=O)Cn1nc(-c2ccc(C)cc2)n(C)c1=S,-10.3%
4,CC(C)CNC(=O)CC(NCC(C)C)C(=O)O (stereo not given),-6.07%
5,CCOc1ccc(OCc2cccc(C(=O)N(CC)CC)c2)cc1,22.5% (active)
6,COc1ccc(C(=O)/C=C/Nc2ccccn2)cc1,90.9% (active)
7,O=C(Nc1ccccc1)c1ccc2c(c1)OCCCO2,32.8% (active)
8,CCOC(=O)CNC(=O)c1nn(-c2cccc(OC)c2)c(=O)c2ccccc12,-3.73%
9,Cc1ccsc1C(=O)OCC(=O)c1cc(C)n(CC2CCCO2)c1C (stereo not given),85.4% (active)
10,O=C(Nc1ccccc1C(=O)O)c1ccc(N2C(=O)C3CC=CCC3C2=O)cc1 (stereo not given),-15.7%
11,Cc1ccc2nc(/C(C#N)=C\c3ccc(OC(=O)c4cccs4)cc3)[nH]c2c1,-9.37%
12,COc1ccc(-c2cn3ccc(C)cc3n2)cc1,69.7% (active)
13,Cc1nc(NC(=O)c2cccc(Cl)c2)sc1-c1csc(Nc2cccc(Cl)c2)n1,-10.7%
14,COc1ccc(Nc2ncnc3ccc(Br)cc23)c(OC)c1,55.5% (active)
15,COC(=O)C1[C@H]2SC(C)(C)C(C(=O)OC)N2C(=O)N1Cc1nc2ccccc2s1 (stereo not given in full),-10.3%
16,Cc1nnc(SCC(=O)N2c3ccccc3C(C)(c3ccc(Cl)cc3)CC2(C)C)s1 (stereo not given),-1.27%
17,CCCOc1ccc(C(=O)NCCc2ccccc2)cc1,44% (active)
18,Cc1ccc(C(=O)CSc2ccccc2C(=O)O)cc1,-0.87%
19,c1ccc(-c2noc(-c3cccs3)n2)nc1,27.4% (active)
20,Cc1cccc(C(=O)OC(C)CN2CCN(C)CC2)c1 (stereo not given),-7.93%
21,CCOC(=O)N1CCN(Cc2nc3c(c(=O)n(C)c(=O)n3C)n2Cc2ccccc2)CC1,-8.93%
22,CCc1nc(SCC(=O)Nc2ccccc2OC)n[nH]1,0.13%
23,O=C(O)c1ccc(N=NN2CCOCC2)cc1,-12.9%
24,Cc1ccc(-n2c(SCC(=O)Nc3ncc(Cl)cc3Cl)nc3ccccc32)cc1,-5.93%
25,O=c1oc(/C=C/c2ccccc2)nc2ccccc12,-16.5%
